Screening data: PubChem BioAssay, National Center for Advancing Translational Sciences (NCATS)
Sm TGR inh: qHTS Assay for the Inhibitors of Schistosoma Mansoni Peroxiredoxins. purified TGR, DTNB reduction, TNB absorbance 405 nm. 360,000 tested, 3% active. AID 485364, 2010. Schistosoma mansoni thioredoxin glutathione reductase (TGR), Q962Y6. Potency, µM (doses to about 114 µM), hits mostly inhibitors; active = well fitted inhibition curve with a large enough effect; inconclusive = small, poorly fitted or top-dose-only effect; inactive = no such curve, though single readings can be large or run the other way; note: nearly all actives have a fitted effect of over 60% in size
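First, TGR (20 nM dispensed) and NADPH were mixed with compound. Second, a 15 min room-temperature incubation followed. Third, further NADPH and then DTNB were added to start the reaction. Finally, TNB absorbance was monitored kinetically.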
FMDV antiviral: High Throughput Screening for Foot and Mouth Disease Virus Antivirals. 410,000 tested, 1.2% active. AID 1159524, 2015. Potency, µM (titrated, usually from 57.9 µM), most hits filed as inhibitors. FMDV antiviral cell-based qHTS; calls by dose curve; tested in HEK293T cells; note: read-out not given here; nearly all actives have a fitted effect of over 45% in size
Shiga inhibitor: A qHTS for Small Molecule Inhibitors of Shiga Toxin | 290,000 tested, 9.2% active | AID 2315, 2010 | Vero cells, Shiga toxin protein synthesis inhibition reporter | inhibition, % at 38.7 µM; in the data active = inhibition mostly above about 28%, no sharp cut-off; inactive = mostly below about 43%
Cycloheximide cs: Cycloheximide Counterscreen for Small Molecule Inhibitors of Shiga Toxin; cell reporter, cycloheximide protein synthesis inhibition counterscreen; max response, %; 300,000 tested, 12% active; in the data active = max response mostly above about 13%, no sharp cut-off; inactive = mostly below about 14%; note: read at 38.3 µM for the half of the compounds with a filed dose
Numbers stand for hits; ! = a repeat was not active. The list is not random: actives were taken first. Their share in the collection is about 12%.

Screening Cc1cc(-n2nnc3ccccc32)nc2ccccc12 returned Sm TGR inh inactive, FMDV antiviral inactive, Shiga inhibitor inactive and Cycloheximide cs 15.
Screening COc1ccccc1C1CC(=O)Oc2cc3c(cc21)OCO3 (stereo not drawn) returned Shiga inhibitor inactive and Cycloheximide cs inactive.
O=C(Cn1nc(C(=O)O)c2ccccc2c1=O)c1c[nH]c2ccccc12 was read as Sm TGR inh inactive, FMDV antiviral inactive, Shiga inhibitor 35 and Cycloheximide cs 9.4.
For CC(C)(C)c1nnc(NC(=O)c2cccnc2)s1 the results were Sm TGR inh inactive, FMDV antiviral inactive, Shiga inhibitor inactive and Cycloheximide cs 21.4.
Screening CC1=C(C(N)=O)C(c2ccc(C(C)C)cc2)n2nc(SCc3ccccc3)nc2N1 (stereo not drawn) returned Sm TGR inh inactive and FMDV antiviral inactive.
Screening CCOc1ccc(-c2cc(-c3nc(-c4cc(OC)c(OC)c(OC)c4)no3)[nH]n2)cc1Cl returned Sm TGR inh inactive and FMDV antiviral inactive.
`O=C(CSc1nc2ccccc2c(=O)n1NC(=O)c1ccccc1)c1ccccc1` gave Sm TGR inh inactive, FMDV antiviral inactive, Shiga inhibitor 74 and Cycloheximide cs 41.
`Cc1cc(=O)cc(C)n1-c1ccc(Cl)cc1` gave FMDV antiviral inactive, Shiga inhibitor inactive and Cycloheximide cs inactive.
`Cc1c(C(=O)N(Cc2ccc(N(C)C)cc2)CC2CCCO2)oc2ccc(Br)cc12` (stereo not drawn) gave Sm TGR inh inactive and FMDV antiviral inactive.
For Cc1cccc(N2CCN(C(=O)c3cc(COc4ccc(F)c(F)c4)on3)CC2)n1 the results were Sm TGR inh inactive, FMDV antiviral inactive, Shiga inhibitor inactive and Cycloheximide cs 40.
For Cc1ccc(-c2csc(NC(=O)c3ccc4c(=O)n5c(nc4c3)CCCCC5)n2)cc1 the results were Sm TGR inh inactive, FMDV antiviral 7.9µM, Shiga inhibitor inactive and Cycloheximide cs inactive.
For CSc1cccc(NC(=O)Nc2ccc(Cl)cc2)c1 the results were Sm TGR inh inactive, FMDV antiviral inactive, Shiga inhibitor inactive and Cycloheximide cs inactive.
For COc1ccc(Oc2cc(C)c3ccccc3n2)cc1 the results were Sm TGR inh inactive, FMDV antiviral inactive, Shiga inhibitor 69 and Cycloheximide cs inactive.
`Cc1cc(C)c2oc(-c3cccc(NC(=O)c4cc5ccccc5o4)c3)nc2c1` gave Sm TGR inh inactive and FMDV antiviral inactive.
`CCCCOc1ccc(CN(C)c2ncnc(N)n2)cc1` gave Sm TGR inh inactive, FMDV antiviral inactive, Shiga inhibitor 33 and Cycloheximide cs 15.
COc1cccc(C(=O)/C=C/Nc2ccc(S(=O)(=O)Nc3nc(C)cc(C)n3)cc2)c1 was read as Sm TGR inh inactive, FMDV antiviral inactive, Shiga inhibitor inactive and Cycloheximide cs inactive.
O=C(Nc1cccc(NC(=O)c2cc([N+](=O)[O-])ccc2Cl)n1)c1cc([N+](=O)[O-])ccc1Cl was read as FMDV antiviral 13µM.
Cc1cc(N2CCN(c3ccc(F)cc3)CC2)nc2cc(O)ccc12 was read as Sm TGR inh inactive, FMDV antiviral inactive, Shiga inhibitor inactive and Cycloheximide cs inactive.
For Cn1nnc(NC(=O)c2ccc3ccccc3c2)n1 the results were Sm TGR inh inactive, FMDV antiviral inactive, Shiga inhibitor active and Cycloheximide cs 30.
OC1=C(O)c2nc3ccccc3nc21 was read as Sm TGR inh inactive, FMDV antiviral inactive, Shiga inhibitor inactive and Cycloheximide cs inactive.
`COC(=O)c1ccc(C2C=C(c3ccc(Cl)cc3)Nc3nc4ccccc4n32)cc1` (stereo not drawn) gave Sm TGR inh inconclusive and FMDV antiviral inactive.
Screening Cc1occc1-c1nc(-c2ccccn2)no1 returned Sm TGR inh inactive, FMDV antiviral inactive, Shiga inhibitor 67.9 and Cycloheximide cs 26.4.
For O=C(CN1CCC(C(=O)c2ccc(Cl)cc2)CC1)Nc1ccc2c(c1)OCCO2 the results were Sm TGR inh inactive, FMDV antiviral inconclusive, Shiga inhibitor inactive and Cycloheximide cs 17.
CCOc1ccc(C(C)=O)cc1COc1ccc(C)nc1[N+](=O)[O-] was read as Sm TGR inh 10µM, FMDV antiviral inactive, Shiga inhibitor inactive and Cycloheximide cs inactive.
For C=CCNC(=O)C1CC(=O)N(c2ccc(OCc3ccc(F)cc3)cc2)C1 (stereo not drawn) the results were Sm TGR inh inactive, FMDV antiviral inactive, Shiga inhibitor 72.0 and Cycloheximide cs 47.5.
Screening NC(=O)C1CCN(C2=C(NS(=O)(=O)c3ccc(Cl)cc3)C(=O)c3ccccc3C2=O)CC1 returned Sm TGR inh 11.2µM, FMDV antiviral inactive, Shiga inhibitor inactive and Cycloheximide cs inactive.
Screening OC(c1cccnc1)c1ccc2c(c1)CN(Cc1ccc(-c3ccccc3Cl)o1)CCO2 (stereo not drawn) returned FMDV antiviral inactive.
Cc1ccc2c(c1)CN(CCNC(=O)c1cccc(Cn3cccn3)c1)CC(C)O2 (stereo not drawn) was read as FMDV antiviral inactive.
For CC(=O)c1ccccc1OCCOc1ncnc2sccc12 the results were Sm TGR inh inactive, FMDV antiviral inactive, Shiga inhibitor 36.5 and Cycloheximide cs 15.6.
For O=C(O)C1C2C=CC3(CN(Cc4ccco4)C(=O)C13)O2 (stereo not drawn) the results were Sm TGR inh inconclusive, FMDV antiviral inactive, Shiga inhibitor inactive and Cycloheximide cs inactive.
Cc1ccccc1NC(=S)NC(=O)c1cncc(Br)c1 was read as Sm TGR inh 12.6µM, FMDV antiviral inactive, Shiga inhibitor inactive and Cycloheximide cs inactive.
Cc1ccc(C)c(Cn2c(=O)n(-c3ccccc3)c(=O)c3c4c(sc32)CCCC4)c1 was read as Sm TGR inh inactive and FMDV antiviral inactive.
For O=C1N/C(=C\c2nc3ccccc3s2)c2ccccc21 the results were Sm TGR inh inactive, Shiga inhibitor 75.5 and Cycloheximide cs 62.1.
Screening O=C1c2ccccc2NC(c2cnc3ccccc3n2)N1O (stereo not drawn) returned Sm TGR inh inactive, FMDV antiviral inactive, Shiga inhibitor 71.4 and Cycloheximide cs 49.4.
For Nc1c(-c2ccccc2)cnc2c(-c3ccccc3)cnn12 the results were Sm TGR inh inactive, FMDV antiviral inactive, Shiga inhibitor 130 and Cycloheximide cs 52.
CCn1ccnc1CN(C)C(=O)CCc1nnc(CCCc2ccccc2)o1 was read as Sm TGR inh inactive, FMDV antiviral inactive, Shiga inhibitor inactive and Cycloheximide cs inactive.
O=C(NCCc1ccccn1)c1ccc(OC2CCN(Cc3ccccn3)CC2)cc1 was read as Sm TGR inh inactive, FMDV antiviral inactive, Shiga inhibitor 64 and Cycloheximide cs 83.
Screening Cc1ccc(Sc2ccc(N3CCCC(C(=O)Nc4ccc(F)cc4)C3)nn2)cc1 (stereo not drawn) returned Sm TGR inh inactive and FMDV antiviral inactive.
CC(=O)Nc1nonc1-c1nnc(SCC(=O)N(C)c2ccccc2)n1C was read as Sm TGR inh inactive and FMDV antiviral inactive.
Screening COc1cc(NC(=O)c2ccc(S(=O)(=O)N(C)c3ccccc3OC)cc2)cc(OC)c1 returned FMDV antiviral inactive.
`COc1ccc(NC(=O)c2cc(C)nc3ccccc23)cc1S(=O)(=O)N1CCOCC1` gave FMDV antiviral inactive.
For COC(=O)c1ccccc1NC(=O)c1ccccc1N(C)S(=O)(=O)c1ccccc1 the results were Sm TGR inh inactive, FMDV antiviral inactive, Shiga inhibitor inactive and Cycloheximide cs inactive.
For O=C(CN1CCN(CCN2C(=O)c3cccc4cccc(c34)C2=O)CC1)c1ccc(Cl)cc1 the results were Sm TGR inh 14µM, Shiga inhibitor inactive and Cycloheximide cs inactive.
